# Results from ChEMBL document CHEMBL5598561, “ASAP - In vitro binding kinetics” (2024).
# Target: Nonstructural protein 3 (Zika virus) (UniProt A0A024AXB9)
# Conditions: PRVABC59, Concentration 10.0 uM
# Nonstructural protein 3 (Zika virus), sequence (A0A024AXB9 as listed by the source): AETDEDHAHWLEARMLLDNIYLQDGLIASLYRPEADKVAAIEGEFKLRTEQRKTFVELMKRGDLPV
structure (smiles),measurement,setting,value
CCCN1C(=O)[C@](C#N)(Nc2ccc3c(c2)CNC3)c2ccccc21,pKD,"Immobilization level 3900.0 pg/mm2, Rmax 21.0 pg/mm2, ka 159960.868 M-1s-1, kd 3.775 1/s",4.63
same,pKD,"Immobilization level 5500.0 pg/mm2, Rmax 21.0 pg/mm2, ka 193790.134 M-1s-1, kd 2.393 1/s",4.91
same,pKD,"Immobilization level 12000.0 pg/mm2, Rmax 14.0 pg/mm2, ka 179346.718 M-1s-1, kd 2.44 1/s",4.87
O=C1Cc2c(cccc2C(=O)Nc2ccc3c(c2)CNC3)N1,pKD,"Immobilization level 3900.0 pg/mm2, Rmax 48.0 pg/mm2, ka 37165.995 M-1s-1, kd 0.04 1/s",5.97
same,pKD,"Immobilization level 5500.0 pg/mm2, Rmax 106.0 pg/mm2, ka 18457.516 M-1s-1, kd 0.041 1/s",5.65
O=C(Nc1ccc2c(c1)CNC2)c1cncc(-c2ccccc2)c1,pKD,"Immobilization level 4900.0 pg/mm2, Rmax 10.0 pg/mm2, ka 220188.498 M-1s-1, kd 3.981 1/s",4.74
same,pKD,"Immobilization level 5500.0 pg/mm2, Rmax 48.0 pg/mm2, ka 177152.77 M-1s-1, kd 5.77 1/s",4.49
O=C(Nc1ccc2c(c1)CNC2)c1cc(=O)[nH]c2c(F)cccc12,pKD,"Immobilization level 4900.0 pg/mm2, Rmax 18.0 pg/mm2, ka 230791.194 M-1s-1, kd 7.379 1/s",4.5
same,pKD,"Immobilization level 5500.0 pg/mm2, Rmax 21.0 pg/mm2, ka 297955.59 M-1s-1, kd 8.334 1/s",4.55
NCc1cc(NC(=O)c2cc(Cl)cc(NC(=O)OCc3ccccc3)c2)cc(C2=CC[C@H](C(=O)O)C2)c1,pKD,"Immobilization level 5500.0 pg/mm2, Rmax 9.0 pg/mm2, ka 171424.656 M-1s-1, kd 2.389 1/s",4.86
O=C(Nc1ccc2c(c1)CN(CC(F)F)C2)c1cc(Cl)cc2[nH]ncc12,pKD,"Immobilization level 5500.0 pg/mm2, Rmax 11.0 pg/mm2, ka 80918.609 M-1s-1, kd 0.287 1/s",5.45
O=C(Nc1ccc2c(c1)CNC2)c1ccccc1-n1cccc1,pKD,"Immobilization level 5500.0 pg/mm2, Rmax 27.0 pg/mm2, ka 207569.847 M-1s-1, kd 8.279 1/s",4.4
O=C(Nc1ccc2c(c1)CNC2)c1c[nH]c2ncc(F)cc12,pKD,"Immobilization level 5500.0 pg/mm2, Rmax 31.0 pg/mm2, ka 181164.217 M-1s-1, kd 6.639 1/s",4.44
O=C(Nc1ccc2c(c1)CNC2)c1cc(Br)cc2[nH]c(-c3ccccc3)nc12,pKD,"Immobilization level 10000.0 pg/mm2, Rmax 3.0 pg/mm2, ka 184994.652 M-1s-1, kd 0.296 1/s",5.79
same,pKD,"Immobilization level 12000.0 pg/mm2, Rmax 13.0 pg/mm2, ka 22744.722 M-1s-1, kd 0.309 1/s",4.87
same,pKD,"Immobilization level 13000.0 pg/mm2, ka 103523.991 M-1s-1, kd 0.302 1/s",5.54
O=C(Nc1ccc(C2CCNCC2)cc1)c1cc(Cl)cc2[nH]ncc12,pKD,"Immobilization level 10000.0 pg/mm2, Rmax 4.0 pg/mm2, ka 163257.858 M-1s-1, kd 0.446 1/s",5.56
same,pKD,"Immobilization level 12000.0 pg/mm2, ka 318291.503 M-1s-1, kd 0.429 1/s",5.87
same,pKD,"Immobilization level 13000.0 pg/mm2, ka 203161.324 M-1s-1, kd 0.494 1/s",5.61
Cn1cc2cc(Cl)cc(C(=O)Nc3ccc4c(c3)CNC4)c2n1,pKD,"Immobilization level 10000.0 pg/mm2, Rmax 16.0 pg/mm2, ka 983801.201 M-1s-1, kd 0.863 1/s",6.06
same,pKD,"Immobilization level 12000.0 pg/mm2, Rmax 34.0 pg/mm2, ka 627028.403 M-1s-1, kd 0.493 1/s",6.1
same,pKD,"Immobilization level 13000.0 pg/mm2, Rmax 25.0 pg/mm2, ka 951140.583 M-1s-1, kd 0.688 1/s",6.14
CN1Cc2ccc(NC(=O)c3cc(Cl)cc4[nH]ncc34)cc2C1,pKD,"Immobilization level 10000.0 pg/mm2, Rmax 20.0 pg/mm2, ka 391825.056 M-1s-1, kd 0.668 1/s",5.77
same,pKD,"Immobilization level 12000.0 pg/mm2, Rmax 38.0 pg/mm2, ka 177362.143 M-1s-1, kd 0.381 1/s",5.67
same,pKD,"Immobilization level 13000.0 pg/mm2, Rmax 24.0 pg/mm2, ka 298987.187 M-1s-1, kd 0.52 1/s",5.76
CC(C)(C)c1cc(Br)cc(C(=O)Nc2ccc3c(c2)CNC3)c1,pKD,"Immobilization level 10000.0 pg/mm2, Rmax 22.0 pg/mm2, ka 615092.383 M-1s-1, kd 1.528 1/s",5.61
same,pKD,"Immobilization level 12000.0 pg/mm2, Rmax 78.0 pg/mm2, ka 256799.727 M-1s-1, kd 0.952 1/s",5.43
same,pKD,"Immobilization level 13000.0 pg/mm2, Rmax 43.0 pg/mm2, ka 306862.061 M-1s-1, kd 1.159 1/s",5.42
O=C(NCC1CCOCC1)[C@H](Nc1ccc2c(c1)CNC2)c1cc(Cl)cc2[nH]ncc12,pKD,"Immobilization level 10000.0 pg/mm2, Rmax 24.0 pg/mm2, ka 732529.674 M-1s-1, kd 0.501 1/s",6.17
same,pKD,"Immobilization level 12000.0 pg/mm2, Rmax 44.0 pg/mm2, ka 461664.392 M-1s-1, kd 0.336 1/s",6.14
same,pKD,"Immobilization level 13000.0 pg/mm2, Rmax 32.0 pg/mm2, ka 718906.653 M-1s-1, kd 0.399 1/s",6.25
O=C1CCN(c2cc(Cl)cc(C(=O)Nc3ccc4c(c3)CNC4)c2)C(=O)N1,pKD,"Immobilization level 10000.0 pg/mm2, Rmax 25.0 pg/mm2, ka 256015.917 M-1s-1, kd 2.294 1/s",5.05
same,pKD,"Immobilization level 12000.0 pg/mm2, Rmax 56.0 pg/mm2, ka 218751.029 M-1s-1, kd 1.634 1/s",5.13
same,pKD,"Immobilization level 13000.0 pg/mm2, Rmax 29.0 pg/mm2, ka 336624.127 M-1s-1, kd 1.776 1/s",5.28
O=C(NC[C@H]1CCCO1)[C@H](Nc1ccc2c(c1)CNC2)c1cc(Cl)cc2[nH]ncc12,pKD,"Immobilization level 10000.0 pg/mm2, Rmax 25.0 pg/mm2, ka 729483.46 M-1s-1, kd 0.307 1/s",6.38
same,pKD,"Immobilization level 12000.0 pg/mm2, Rmax 48.0 pg/mm2, ka 423834.605 M-1s-1, kd 0.21 1/s",6.31
same,pKD,"Immobilization level 13000.0 pg/mm2, Rmax 36.0 pg/mm2, ka 640560.866 M-1s-1, kd 0.251 1/s",6.41
NS(=O)(=O)c1cc(Cl)cc(C(=O)Nc2ccc3c(c2)CNC3)c1,pKD,"Immobilization level 10000.0 pg/mm2, Rmax 26.0 pg/mm2, ka 224016.174 M-1s-1, kd 2.677 1/s",4.92
same,pKD,"Immobilization level 12000.0 pg/mm2, Rmax 52.0 pg/mm2, ka 213819.19 M-1s-1, kd 1.773 1/s",5.08
same,pKD,"Immobilization level 13000.0 pg/mm2, Rmax 31.0 pg/mm2, ka 267165.084 M-1s-1, kd 2.041 1/s",5.12
O=C(NC1CCOCC1)[C@H](Nc1ccc2c(c1)CNC2)c1cc(Cl)cc(C2CC2)c1,pKD,"Immobilization level 10000.0 pg/mm2, Rmax 26.0 pg/mm2, ka 616891.885 M-1s-1, kd 0.14 1/s",6.64
same,pKD,"Immobilization level 12000.0 pg/mm2, Rmax 48.0 pg/mm2, ka 284907.141 M-1s-1, kd 0.112 1/s",6.4
same,pKD,"Immobilization level 13000.0 pg/mm2, Rmax 35.0 pg/mm2, ka 474880.78 M-1s-1, kd 0.123 1/s",6.59
Cc1ccc(C(=O)Nc2ccc3c(c2)CNC3)c2[nH]ncc12,pKD,"Immobilization level 10000.0 pg/mm2, Rmax 28.0 pg/mm2, ka 287009.784 M-1s-1, kd 5.44 1/s",4.72
same,pKD,"Immobilization level 12000.0 pg/mm2, Rmax 65.0 pg/mm2, ka 163548.417 M-1s-1, kd 3.844 1/s",4.63
same,pKD,"Immobilization level 13000.0 pg/mm2, Rmax 48.0 pg/mm2, ka 218448.051 M-1s-1, kd 4.78 1/s",4.66
CC(C)COc1ccc(Cl)cc1C(=O)Nc1ccc2c(c1)CNC2,pKD,"Immobilization level 10000.0 pg/mm2, Rmax 31.0 pg/mm2, ka 259814.072 M-1s-1, kd 6.366 1/s",4.61
same,pKD,"Immobilization level 12000.0 pg/mm2, Rmax 37.0 pg/mm2, ka 228783.03 M-1s-1, kd 3.033 1/s",4.88
same,pKD,"Immobilization level 13000.0 pg/mm2, Rmax 33.0 pg/mm2, ka 351290.772 M-1s-1, kd 5.134 1/s",4.83
